Measured values: PubChem BioAssay AID1851 (National Center for Advancing Translational Sciences (NCATS), 2009)
Among all 16,000 compounds or so, about 5,800 (36%) were called active. Not shown: some 23% with an inconclusive outcome. This is one part of the list. Values without a mark were called inactive. Calls follow the shape of the dose curve; as a rule, active = well fitted curve in the direction sought with a large enough effect; inconclusive = small, poorly fitted or top-dose-only effect, or effect the other way; inactive = no such curve, though single readings can be large or run the other way.

These compounds were tested against Cytochrome P450 2C19 (Homo sapiens) (UniProt P33261) (assay: Cytochrome panel assay with activity outcomes). Conditions: recombinant CYP, pro-luciferin dealkylation, luminescence, p450-cyp2c19; series mostly up to 57.1 µM; activity, negative = inhibition: at the top concentration.
Cytochrome P450 2C19 (Homo sapiens), sequence (P33261 whole entry, looked up): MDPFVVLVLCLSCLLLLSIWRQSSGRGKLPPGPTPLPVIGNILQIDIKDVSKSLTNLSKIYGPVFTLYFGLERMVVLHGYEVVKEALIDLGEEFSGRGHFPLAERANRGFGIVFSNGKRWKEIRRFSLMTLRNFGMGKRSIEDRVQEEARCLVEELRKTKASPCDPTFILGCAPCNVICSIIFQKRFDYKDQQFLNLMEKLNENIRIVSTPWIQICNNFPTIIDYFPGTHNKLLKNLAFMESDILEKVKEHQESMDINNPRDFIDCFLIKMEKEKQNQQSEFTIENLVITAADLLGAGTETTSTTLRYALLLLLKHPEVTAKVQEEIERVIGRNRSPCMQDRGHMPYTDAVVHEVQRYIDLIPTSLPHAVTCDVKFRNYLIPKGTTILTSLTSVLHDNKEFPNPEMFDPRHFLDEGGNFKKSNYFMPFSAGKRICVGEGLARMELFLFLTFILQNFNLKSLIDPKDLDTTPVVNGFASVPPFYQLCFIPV
% is scaled to controls: 0 for no effect and ±100 for the full control effect.

| Compound | activity, negative = inhibition | AC50 |
| --- | --- | --- |
| COc1ccc(OC)c(Nc2nc(-c3sc(NC(=O)c4ccccc4)nc3C)cs2)c1 |  | 6.31 µM (active) |
| O=C(NCC(c1cccs1)N1CCOCC1)c1ccco1 (stereo not drawn) |  | 8.91 µM (active) |
| CCC/C=C(\CCC)C(NS(=O)(=O)c1ccc(C(F)(F)F)cc1)c1ccc(C(=O)OC)cc1 (stereo not drawn) |  | 2.51 µM (active) |
| COc1ccc(N2CCN(C(=S)Nc3cc(C)cc(C)c3)CC2)cc1 | -17.2% |  |
| Oc1ccc(C2Nc3cccc4cccc(c34)N2)c(O)c1 |  | 5.62 µM (active) |
| CCOc1ccc(/C(O)=C2/C(=O)C(=O)N(CC3CCCO3)C2c2ccc(C)o2)cc1 (stereo not drawn) | -29% |  |
| C=C1CC[C@H](O)C/C1=C/C=C1\CCC[C@]2(C)[C@H]1CC[C@H]2[C@@H](C)/C=C\[C@@H](C)C(C)C | -40.4% [at 25.6 µM] |  |
| O=C(O)CN(CCN(CC(=O)O)CC(=O)O)CC(=O)O.[Mn] | -2.62% [at 11.4 µM] |  |
| Cc1cccc(N2CC(O)=C(c3nc4ccccc4n3C)C2=N)c1 |  | inactive |
| COc1cc(NC(=S)NC(=O)c2c(OC)cccc2OC)ccc1NC(=O)c1cccs1 |  | 2 µM (active) |
| Cc1ccc(C(=O)N/C(=C\c2ccc(Br)cc2)c2nc(=S)[nH][nH]2)cc1 |  | 11.2 µM (active) |
| CCCn1c(C)nc2c(c1=O)c1nc3ccccc3nc1n2CCC1=CCCCC1 |  | 8.91 µM (active) |
| CC(C)C(=O)NC(=S)Nc1ccccc1C(=O)Nc1ccccc1 |  | 15.8 µM (active) |
| O=c1c(-c2ccc(F)cc2)nc2cncnc2n1-c1ccccc1 | -41.3% |  |
| C=CCn1cc(/C=N\NC(=O)c2cc3c(ccc4ccccc43)o2)c2ccccc21 |  | 4.47 µM (active) |
| CC1(C)CC(=O)C(C(c2cccc(O)c2O)C2C(=O)CC(C)(C)CC2=O)C(=O)C1 | 26% [at 11.4 µM] |  |
| COc1cccc(NC(=O)c2oc3ccccc3c2NC(=O)c2ccc3c(c2)OCO3)c1 |  | 3.55 µM (active) |
| COc1ccc(C(=O)n2nc(-c3ccccc3)nc2SC)cc1 | -24.6% |  |
| Cc1ccc(C(=O)N/N=C\c2ccc[nH]2)cc1[N+](=O)[O-] | 1.23% |  |
| Cc1nn(-c2ccc(F)cc2)c(Cl)c1/C=C(\CCC(=O)O)c1nc2ccccc2s1 |  | 15.8 µM (active) |
| O=C(O)/C=C\C(=O)Nc1ncn[nH]1 | 10.9% [at 11.4 µM] |  |
| COC(=O)[C@@]1(Cc2ccccc2)[C@H]2c3cc(C(=O)N4CCCC4)n(CC4CC4)c3C[C@H]2CN1C(=O)c1ccccc1 |  | 3.16 µM (active) |
| O=C(CC1C(=O)NCCN1C(=S)Nc1ccccc1)Nc1ccc2c(c1)OCCO2 (stereo not drawn) |  | 11.2 µM (active) |
| Nc1ncnc2c1nc(Br)n2[C@H]1O[C@H]2COP(=O)(O)O[C@H]2[C@@H]1O | -28.5% |  |

| Compound | activity, negative = inhibition | AC50 |
| --- | --- | --- |
| c1ccc2nc(C3=NCCN3)cnc2c1 | 21.6% |  |
| Cc1cc(C)c(NC(=O)C(C)Sc2nnc(-c3ccco3)n2-c2ccccc2)c(C)c1 (stereo not drawn) |  | 1.78 µM (active) |
| CC(C)(C)CC(C)(C)c1ccc(OCOCCOCCO)c(Cc2cc(C(C)(C)CC(C)(C)C)cc(Cc3cc(C(C)(C)CC(C)(C)C)ccc3OCOCCOCCO)c2OCOCCOCCO)c1 | -27.9% [at 25.6 µM] |  |
| COc1ccccc1C(=O)N/C(=C/c1ccc(Br)cc1)C(=O)NCC(=O)O |  | 25.1 µM (active) |
| Cc1nc(Cl)c(C#N)cc1-c1ccccc1 |  | 5.62 µM (active) |
| COC(=O)[C@@]1(Cc2ccccc2)[C@H]2c3cc(C(=O)N4CCCC4)n(Cc4c(CO)[nH]cc(C)c4=O)c3C[C@H]2CN1C(=O)c1ccccc1 |  | 10 µM (active) |
| Cc1ccccc1C(=O)N1CCN(c2ccc([N+](=O)[O-])c(N3CCOCC3)c2)CC1 |  | 15.8 µM (active) |
| O=C(Nc1ccc(Br)cc1)C1CCC(=O)N1Cc1ccccc1Cl (stereo not drawn) |  | 0.631 µM (active) |
| CC(C)[C@H](N)c1nnc(SC/C=C/c2ccccc2)o1 |  | 2 µM (active) |
| Cn1c(=O)c(-c2cc(F)cc(F)c2)nc2cnc(Oc3ccccc3)nc21 | -42.9% |  |
| O=C1Nc2cc(C(=O)N3CCOCC3)ccc2SC1N1CCOCC1 (stereo not drawn) | 10.9% |  |
| CCOC(=O)Cc1csc(NC(=O)c2ccc(S(=O)(=O)N3CCCCC3)cc2)n1 |  | 14.1 µM (active) |
| O=c1c(CCc2ccccc2)nc2cncnc2n1Cc1ccccc1Cl |  | 5.01 µM (active) |
| COc1cc2c(cc1OC)C(C(=O)N1CCOCC1)C(c1cccs1)N(C)C2=O (stereo not drawn) | 9.22% |  |
| N.N.O=C(O)C1(C(=O)O)CCC1.[Pt] |  | 3.98 µM (active) |
| Cc1ccc(S(=O)(=O)Nc2ccccc2C=O)cc1 |  | 5.01 µM (active) |
| CCn1c(O)c(/C=C2\C=Nc3ccccc32)sc1=Nc1ccc(C)cc1 |  | 2 µM (active) |
| CN(C)c1ccc(-c2cncnc2NCc2cccs2)cc1 |  | 0.631 µM (active) |
| C/C=C\C(=O)N(CC)c1ccccc1C | -41.5% [at 25.6 µM] |  |
| O=C1c2ccccc2NC(c2ccc(Cl)cc2Cl)N1O (stereo not drawn) |  | 5.62 µM (active) |
| O=C(CCS(=O)(=O)c1cccs1)N1CCN(c2ccc(F)cc2)CC1 |  | 0.891 µM (active) |
| CC(C)=CCC/C(C)=C/CO/N=C1/C[C@@H](O)[C@@H](O)[C@@H]2[C@@H]3C(=O)N(C(C)(C)C)C(=O)[C@H]3CC[C@@H]12 | -29.1% [at 11.4 µM] |  |
| Cn1ccnc1C[C@@](C)(O)c1ccccc1 | -6.82% [at 11.4 µM] |  |
| Cc1ccc(-c2ccc(=O)n(CC(=O)NCCN(C)C)n2)cc1 | -0.291% |  |

| Compound | activity, negative = inhibition | AC50 |
| --- | --- | --- |
| CC(C)C(=O)N[C@H]1CCCN1C(=O)/C=C\c1ccccc1 | -19.8% [at 11.4 µM] |  |
| COc1ccc(C(=O)Nc2ccc(NC(=O)c3ccco3)c(Cl)c2)cc1OC | -27% |  |
| CCCCCCCCCCCCCCCCCC(=O)NC[C@@H](COP(=O)([O-])OCC[N+](C)(C)C)OCC |  | 25.1 µM (active) |
| CO/N=C(\C)CCN1CCCc2nc(C)c(C)cc21 | -7.2% [at 11.4 µM] |  |
| C#CCCCO/N=C1/C[C@@H](O)[C@@H](O)[C@@H]2[C@@H]3C(=O)N(CCC(=O)OCC)C(=O)[C@H]3CC[C@@H]12 | -1.53% [at 11.4 µM] |  |
| CC(C)(Oc1ccc(Cl)cc1)C(=O)Nc1ccncc1 |  | 0.0562 µM (active) |
| FC(F)(F)c1ccccc1-c1cc(NCCN2CCOCC2)ncn1 | 15.6% |  |
| CCOc1cc(S(=O)(=O)N(Cc2ccccc2)Cc2ccccc2)c(OCC)cc1-n1cnnn1 |  | 11.2 µM (active) |
| CC(C)(C)NC[C@@H](O)COc1ccccc1C1CCCC1 | -24.6% [at 25.6 µM] |  |
| Cc1noc(C)c1C(=O)N1CCC2(CCN(C(=O)Nc3ccccc3)CC2)CC1 | -16.5% |  |
| Cc1ccc(CSc2nnc(-c3ccncc3)n2CC2CCCO2)cc1 (stereo not drawn) |  | 4.47 µM (active) |
| NCCCCCCNS(=O)(=O)c1cccc2ccccc12 |  | 1 µM (active) |
| CC(=O)c1cnc2c(C(=O)O)cnn2c1C | -3.66% |  |
| CCCCCCCCCCCCCCSCC(=O)O | 27.3% |  |
| COc1cccc([C@H]2Oc3ccc(OC)cc3/C(=N\O[C@@H](C)c3cn([C@H](CO)Cc4ccccc4)nn3)[C@@H]2O)c1 | -44.2% [at 11.4 µM] |  |
| Cc1c(Br)cc(C(=O)NC2CCCCC2)c(C)c1C |  | 14.1 µM (active) |
| Cc1cc(C)cc(-n2nnnc2-c2cn(C)nc2C(F)(F)F)c1 |  | 2.51 µM (active) |
| CCOC(=O)O[C@]1(C(=O)COC(=O)CC)CC[C@@H]2[C@@H]3CCC4=CC(=O)C=C[C@@]4(C)[C@H]3[C@H](O)C[C@]21C | -33.4% [at 25.6 µM] |  |
| O=C(O)CS(=O)c1ccc2c3c(cccc13)C(=O)c1ccccc1-2 (stereo not drawn) | -37% [at 11.4 µM] |  |
| CN1CCN(CCCBr)CC1 | 39.1% [at 11.4 µM] |  |
| O=C(CSc1nc2ccccc2c(=O)n1Cc1ccccc1)NCc1ccco1 |  | 0.708 µM (active) |
| O=C1CC(NCCC2=CCCCC2)C(=O)N1c1cccc(Cl)c1Cl (stereo not drawn) |  | 4.47 µM (active) |
| CS(=O)(=O)Nc1cccc(-c2ccc3ncnc(N4CCNCC4)c3c2)c1 | -37.5% |  |
| CC(C)=CCC/C(C)=C/CO/N=C1/[C@H]2O[C@@H]2[C@@H](O)[C@H]2[C@H]1CCn1c(=O)n(Cc3cc4c(cc3Cl)OCO4)c(=O)n12 | 9.01% [at 11.4 µM] |  |

| Compound | activity, negative = inhibition | AC50 |
| --- | --- | --- |
| Cc1ccc(NC(=O)c2cccc(N(C)C)c2)cc1NC(=O)c1ccc(O)cc1 |  | inactive |
| CCC(c1nnnn1CC1CCCO1)N(CCN1CCOCC1)Cc1cc2cc(C)ccc2[nH]c1=O (stereo not drawn) | 1.58% |  |
| CCC(=O)Nc1cccc(NC(=O)CSc2nnnn2Cc2ccccc2)c1 |  | 10 µM (active) |
| Cn1cc(-c2nc3cncnc3n(Cc3ccccc3Cl)c2=O)c2ccccc21 | 1.7% |  |
| Cc1cccc(CNc2ccnc(-c3ccoc3)n2)c1 |  | 10 µM (active) |
| CC1(C)S[C@@H]2[C@H](NC(=O)[C@@H](NC(=O)N3CCNC3=O)c3ccccc3)C(=O)N2[C@H]1C(=O)O |  | inactive |
| O=C(O)c1cccc(N2CCCC2=O)c1 |  | 31.6 µM (active) |
| COc1ccc2nc(N3C(=O)CC(Cc4ccc(Cl)cc4)C3=O)sc2c1 (stereo not drawn) |  | 3.55 µM (active) |
| CC(C)(CC(=O)N1CCN(c2ccc(Cl)cc2)CC1)CC1=NS(=O)(=O)c2ccccc2N1 |  | 7.94 µM (active) |
| CCCCc1n[nH]c2c1/C(=N/O)CC(c1ccccc1)C2 (stereo not drawn) |  | 0.447 µM (active) |
| CCS(=O)(=O)N1CCC(C(=O)NCc2ccco2)CC1 | -10.1% |  |
| OC1CC2CC[C@H](C1)N2CCCN1c2ccccc2Sc2ccc(Cl)cc21 (stereo partly drawn) | -19.5% [at 11.4 µM] |  |
| CCn1c(CCCc2nc3c([nH]2)c(=O)n(C)c(=O)n3C)nc2c1c(=O)n(C)c(=O)n2C | 2.28% [at 11.4 µM] |  |
| COCCNC(=O)c1onc(CSc2cccc(Cl)c2)c1C(=O)O | 6.67% |  |
| Cn1cnnc1SCC(=O)n1c2ccccc2c2ccccc21 |  | 8.91 µM (active) |
| O=C(c1cnccn1)N1CCC2(CCCN(c3ccccc3)C2)CC1 |  | 0.501 µM (active) |
| CC(C)NC(=O)CC(=O)N/N=C/c1ccc(Br)cc1 |  | 3.55 µM (active) |
| Cc1[nH]c2ccccc2c1/C=C(\C#N)C(=O)NC(C)c1ccccc1 (stereo not drawn) |  | 11.2 µM (active) |
| COc1cccc(Cn2c(=O)c(CCc3ccccc3)nc3cnc(N4CCNCC4)nc32)c1 |  | 25.1 µM (active) |
| Cc1cc(NC(=O)NC(=O)c2ccc(F)cc2F)n[nH]1 |  | 11.2 µM (active) |
| C[C@@]12C(=O)OC(=O)[C@@]1(C)[C@@H]1CC[C@@H]2O1 | -37.1% |  |
